Data from PubChem BioAssay AID1045 (SRMLSC, 2008).
Screen size: about 1,500 compounds; about 1,400 (93%) were called active. The set was probably picked from earlier hits. These entries were drawn from the full list. Results with a measured potency or affinity are listed apart. Values without a mark were called inactive. The rule behind the calls is not given here.

assay: growth suppression of beta-catenin-knockout colon cells, dose response, cell-based, HCT116, human colon tumor (AID 1045); conditions: CellTiter-Glo, 60 h; series mostly up to 30 µM; viability: at the top concentration

Compound	viability [%]
c1ccc(-c2cc3n(c2)CCc2ccccc2-3)cc1	80.8
CC(C[N+](C)(C)C)OC(N)=O (configuration not stated)	94.6
CC1CCN(CC(=O)N2c3ccccc3CCc3ccccc32)CC1	91.3
O=C(CSc1nnc(-c2ccccc2Cl)o1)Oc1ccc(Br)cc1	102
Cc1ccc(C(=O)Nc2ccccc2C(=O)NC(C(=O)O)C(C)C)cc1 (configuration not stated)	92.6
CCOC(=O)Nc1ccc(C)cc1Br	97.8
Cc1nn(C(=O)N2CCOCC2)c(C)c1C	93.1
O=S(=O)(NCCc1csc(-c2cccnc2)n1)c1ccc2c(c1)OCCO2	97.6
CCOc1ccccc1NC(=O)Cn1cnc2c(nnn2-c2cccc(OC)c2)c1=O	89.3
COCCn1c(=NC(=O)CSCC(=O)Nc2cc(C)on2)sc2cc(C(=O)OC)ccc21	114
CCOc1c(OC)ccc2c3c(c(=O)oc12)CCCC3	92.8
CCOc1ccc(C2/C(=C(\O)c3c(C)[nH]c(C(=O)OC)c3C)C(=O)C(=O)N2CCN(C)C)cc1 (configuration not stated)	101
COC(=O)c1cn(NC(=O)c2cc(OC)c(OC)c(OC)c2)c(=O)c2ccccc12	80
Cc1[nH]nc2c1C(c1ccsc1C)C(C#N)=C(N)O2 (configuration not stated)	94.6
CC(C)CCCCCCNC(=S)Nc1ccc(S(=O)(=O)N2CCOCC2)cc1	83.6
CC(=O)c1c(C)nc(-c2ccc(Cl)cc2Cl)n1O	94.7
Cc1cc(NC(=O)CSc2nc(-c3cccnc3)ccc2C#N)no1	88.9
[N-]=[N+]=NC1C[C@H](n2ccc(=O)[nH]c2=O)O[C@@H]1CO (some centres not stated)	97.4
COC(=O)c1cccc(N2C(=O)C(Cl)=C(N3CCOCC3)C2=O)c1	84.8
CS(=O)(=O)c1nc(-c2cccs2)cc(C(F)(F)F)n1	97.9
N#CC(c1ccc(Cl)nn1)c1ccc(Cl)cc1Cl (configuration not stated)	87
CCCCN(C)C(=O)C1CCC(=O)N(c2cc(OC)c(OC)c(OC)c2)C1c1ccc(OC)cc1 (configuration not stated)	100
O=C(NCc1ccc(F)cc1)C1C2C=CC3(CN(Cc4cccnc4)C(=O)C13)O2 (configuration not stated)	99.1
COCCNC(=O)NC1(C(F)(F)F)Oc2ccc(Cl)cc2O1 (configuration not stated)	90.1

Compound	viability [%]
COC(=O)c1ccc(/C=C(\C#N)C(=O)NC(C)c2ccccc2)cc1 (configuration not stated)	81.2
COC(=O)c1ccc(Oc2nc(C(N)=O)cc(-c3ccccc3)n2)cc1	89.1
CC(C)(C)c1ccc(CNc2ccc([N+](=O)[O-])cn2)cc1	87.2
Cc1ccc(CNc2ccc(O)cc2)cc1	89.3
CCN(CCNC(=O)Nc1ccc(Cl)cc1)c1ccccc1	99.3
O=C(c1nnc(Cc2ccc(Cl)cc2)o1)N1CCc2ccccc2C1	87.9
CN1CCN(c2nc(N3CCN(c4ccccc4)CC3)ncc2F)CC1	80.7
CNC(=O)C1C(=S)NC(N)=C(C#N)C1c1ccccc1 (configuration not stated)	81.2
CCC(Sc1nc2sc(C(=O)OC)c(C)c2c(=O)n1N)C(=O)N(CC)CC (configuration not stated)	98.7
Cc1cc(NS(=O)(=O)c2ccccc2)cc(Cl)c1O	94.8
O=C(NNc1nc2cc3c(cc2s1)OCO3)c1cccc(F)c1	91
COc1ccc(C(=O)OC2CCN(c3ncc(C(F)(F)F)cc3Cl)CC2)cc1	92.8
COc1ccc(CCN2C(=O)CN(Cc3ccccc3)CC2=O)cc1OC	86.4
O=C(NCCOc1ccccc1)C(c1ccccc1)c1ccccc1	101
Cc1cc2ncn(C(=O)N3CCC(C)CC3)c2cc1C	96.2
COC(C)(C)[C@H](O)COc1c2ccoc2cc2oc(=O)ccc12	96.7
CCOC(=O)c1[nH]c2ccc(OC)cc2c1NC(=S)N1CCN(c2ccccc2)CC1	93.1
Oc1ccc(C=Nc2ccc3ncccc3c2)c(O)c1	82.3
CCN(CC)S(=O)(=O)c1ccc(-c2nnc(SCc3nnc(-c4ccccc4)o3)o2)cc1	81.1
O=C(Nc1cccc(C(F)(F)F)c1)C12CC3CC(CC(C3)C1)C2	91.7
CN(C)c1nn(C(=O)Nc2cccc(C(F)(F)F)c2)cc1-c1ccccc1	82.9
CCCCCn1c(Sc2ccccc2)nc2c1c(=O)[nH]c(=O)n2C	83.4
CC(C(=O)NC(=O)NCc1ccccc1)N1C(=O)c2ccccc2C1=O (configuration not stated)	107
Cc1cc(NC(=O)Cn2c(=O)n(Cc3ccccc3)c(=O)c3ccccc32)no1	83.5

Compound	viability [%]
Cc1cc(Cl)ccc1N=c1ssnc1Cl	91.1
CCN(CC)C(=O)CCCOc1ccc(Cl)cc1Cl	83
O=C(Nc1cccc2ccccc12)N1CCN(Cc2ccc3c(c2)OCO3)CC1	96.3
COc1ccc(C(C)=O)cc1CSc1nc2ccccc2o1	96.2
CCOC(=O)C1=C(C)NC(=S)N(C(C)=O)C1c1ccc(Cl)cc1 (configuration not stated)	82.2
Cc1cc(C)c2c(=O)n(CC(=O)N3CCC(Cc4ccccc4)CC3)sc2n1	80.1
Cc1sc2c(=O)n3c(nc2c1C(=O)NCCCN1CCOCC1)CCCCC3	97.5
CCCCNS(=O)(=O)c1ccc2nc(-c3cccnc3)cc(C(=O)NC3CC3)c2c1	92.2
O=C(NCc1ccccn1)c1c(O)c2cccc3c2n(c1=O)CC3	97.4
CNC(=S)N/N=C(\C)c1ccc(N2CCOCC2)cc1	91.4
COc1cccc(OCC(=O)NN=C2c3ccccc3-c3ccccc32)c1	97
O=C(CSc1ncnc2c1nnn2-c1ccc(F)cc1)NCC1CCCO1 (configuration not stated)	84
Cc1cc(NC(=O)c2sc(Nc3cccc(C(F)(F)F)c3)nc2N)no1	88.3
COc1ccc(Nc2oc(COc3ccc(Cl)cc3)nc2C#N)cc1	84.1
CCCn1c(SCC(=O)c2ccc3c(c2)NC(=O)CO3)nc2ccccc21	82.9
C=CCNc1nc(Nc2ccc(-c3nc4ccccc4o3)cc2)nc(N2CCOCC2)n1	93.2
CCOC(=O)c1c(C2COc3ccccc3O2)csc1NC(=O)c1ccccc1 (configuration not stated)	87.7
O=C(CCNc1cc(Cl)cc(Cl)c1)c1ccco1	87.6
O=C(NCc1ccc2c(c1)OCO2)c1ccc2c(c1)C(=O)N(CC1CCCO1)C2=O (configuration not stated)	105
COC(=O)COc1ccc(S(=O)(=O)NCc2ccncc2)cc1	96.7
C=CCNC(=O)c1ccccc1NC(=O)c1ccccc1C	101
CCOc1ccc(N(CC(=O)NC2CCCCCC2)S(=O)(=O)c2c(C)noc2C)cc1	101
Nc1c(NCCN2CCOCC2)c2ccccc2oc1=O	85.6
COc1cccc2cc(C(=O)N(C)C)c(=O)oc12	92.8
